Experimental data: PubChem BioAssay (Tox21)
“And” between values parts separate entries of the source, which are not always exact repeats. Identical values can stand only once. Inconclusive results are not listed. Where a call stands in place of a potency, no number is given. More than one record can exist for a structure, and the calls need not agree. The source made the active and inactive calls. Unless noted, calls come from the whole dose curve; as a rule, active = well fitted curve in the direction sought with a large enough effect in the repeat runs; inconclusive = weak or mixed curves; inactive = no such curve, though single readings can be large; an effect the other way counts as inactive or inconclusive.

Tests used:
[1] = qHTS assay to identify small molecule agonists of the vitamin D receptor (VDR) signaling pathway - cell viability counter screen (AID 743224); note: nearly all actives have a fitted effect of over 50% in size; note: potency is the fitted concentration of half-maximal effect
In short: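 Cells: VDR-bla, 2,000/well, settled 4 h. Treatment: compounds in DMSO, 16 h, 37C/5% CO2. Readout: CellTiter-Glo luminescence after 30 min RT.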

[2] = qHTS assay to identify small molecule agonists of the NFkB signaling pathway (AID 1159509; active = well fitted curve in the direction sought with a large enough effect in the signal ratio in the repeat runs, not every such curve was filed as active; the % refers to the signal ratio; note: series mostly up to about 61 µM)
In short: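 Beta-lactamase reporter assay run in quantitative high-throughput format on an NF-kB-responsive ME-180 line, with 5 hr compound treatment and a FRET-based blue/green fluorescence readout.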

[3] = qHTS assay to identify small molecule agonists of the NFkB signaling pathway - cell viability counter screen (AID 1159515; calls by dose curve; note: series mostly up to about 61 µM; nearly all actives have a fitted effect of over 55% in size)
In short: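 Cells are seeded (2,000 NFkB-bla ME-180 per well), rested overnight, and dosed with DMSO-dissolved compounds for 5 hr at 37 C. Viability is then read by CellTiter-Glo luminescence after 30 min at room temperature.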

[4] = qHTS assay to identify small molecule agonists of the endoplasmic reticulum stress response signaling pathway (AID 1159516; active = well fitted activation curve with a large enough effect in the signal ratio in the repeat runs, not every such curve was filed as active; the % refers to the signal ratio)
In short: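 Cells are seeded at 1,500 per well and incubated overnight. Compounds in DMSO are added for 5 hr at 37 C, then beta-lactamase FRET substrate for 2 hr at room temperature, and fluorescence at 460 and 530 nm is measured.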

[5] = qHTS assay to identify small molecule antagonists of the retinoid-related orphan receptor gamma (ROR-gamma) signaling pathway - cell viability counter screen (AID 1159520); note: nearly all actives have a fitted effect of over 50% in size
In short: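 Tet-on ROR gamma CHO cells (1,000/well) were plated 4 hr, given compounds in DMSO for 2 hr at 37 C, then induced with 1 uM final doxycycline for 16 hr. Viability was read as ATP by CellTiter-Glo luminescence after 30 min.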

[6] = molecular target: Nuclear receptor ROR-gamma (Homo sapiens) (UniProt P51449); test: qHTS assay to identify small molecule antagonists of the retinoid-related orphan receptor gamma (ROR-gamma) signaling pathway (AID 1159521;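 note: CHO cells with doxycycline inducible ROR-gamma driving an RORE luciferase reporter; top concentration of the series differs between compounds; nearly all actives have a fitted effect of over 50% in size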)
In short: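 Cells were plated, rested 4 h at 37 C, exposed to compounds for 2 h, then given 1 uM final doxycycline hyclate to induce RORγ expression. After 16 h, ONE-Glo luminescence from the ROR response element reporter was measured.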

[7] = qHTS assay to identify small molecule agonists of the AP-1 signaling pathway - cell viability counter screen (AID 1159525; calls by dose curve; note: nearly all actives have a fitted effect of over 55% in size)
In short: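 Each titration point was normalised to DMSO and tetra n-octyl ammonium bromide controls. The read was Cell Titer Glo luminescence after 30 min at RT, following 5 h compound exposure of ME-180 AP-1-bla cells at 37 °C.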

[8] = qHTS assay to identify small molecule agonists of the AP-1 signaling pathway (AID 1159526; calls by dose curve)
[9] = molecular target: Retinoic acid receptor RXR-alpha (Homo sapiens) (UniProt P19793); test: qHTS assay to identify small molecule agonists of the RXR signaling pathway (AID 1159527; calls by dose curve; note: nearly all actives have a fitted effect of over 35% in size)
In short: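 Cells plated at 2,000/well, rested 5 hr at 37 C, pin-dosed with DMSO compound solutions, incubated 16 hr, then loaded with B/G FRET substrate for 2 hr at RT before dual-emission fluorescence reading.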

[10] = qHTS assay to identify small molecule agonists of the RXR signaling pathway - cell viability counter screen (AID 1159529); note: nearly all actives have a fitted effect of over 50% in size; note: potency is the fitted concentration of half-maximal effect
In short: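 Steps: seed RXR-alpha-UAS-bla HEK 293T cells in assay medium containing 2% charcoal-stripped FBS; incubate 5 hr; add compounds in DMSO; incubate 16 hr at 37 C; after the bla read, add CellTiter-Glo and read luminescence at 30 min.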

[11] = qHTS assay to identify small molecule antagonists of the retinoid acid receptor (RAR) signaling pathway - cell viability counter screen (AID 1159551); note: nearly all actives have a fitted effect of over 35% in size
In short: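 Cells (C3RL4) are plated, incubated overnight, dosed with compound in DMSO, then given retinol at 1 uM final. After 6 h at 37 C, CellTiter-Glo is added and luminescence read following 30 min at room temperature.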

[12] = qHTS assay to identify small molecule antagonists of the retinoic acid receptor (RAR) signaling pathway (AID 1159552; note: nearly all actives have a fitted effect of over 50% in size)
In short: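 Retinol at 1 uM final stimulated RARE-luciferase expression in C3RL4 cells exposed to test compounds for 6 hr at 37 C. Reduced luminescence, read 30 min after detection reagent, indicated pathway antagonism.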

[13] = qHTS assay to identify small molecule agonists of the retinoic acid receptor (RAR) signaling pathway (AID 1159553); note: potency is the fitted concentration of half-maximal effect
In short: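 Seed C3RL4 reporter cells at 1,000 per well and incubate overnight at 37 C. Add compounds in DMSO, incubate 6 hr. Add luciferase reagent, wait 30 min at room temperature, read luminescence.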

[14] = qHTS assay to identify small molecule antagonists of the vitamin D receptor (VDR) signaling pathway - cell viability counter screen (AID 743225); note: nearly all actives have a fitted effect of over 50% in size
In short: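 HEK293T VDR-bla; cpd + 1a,25-(OH)2D3 3 nM final, 16 h 37C/5% CO2; B/G FRET substrate 2 h RT; then CellTiter-Glo 30 min RT, luminescence.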

[15] = qHTS assay to identify small molecule agonists of the endoplasmic reticulum stress response signaling pathway - cell viability counter screen (AID 1159517; calls by dose curve)
In short: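 Cytotoxicity of test compounds toward ESRE-bla HeLa cells was assessed after 5 hr exposure. The luminescent CellTiter-Glo signal was measured 30 min after reagent addition.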

[16] = qHTS assay to identify small molecule antagonists of the estrogen related receptor (ERR) signaling pathway - cell viability counter screen (AID 1224818); note: series mostly up to about 46 µM
In short: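 ERR cells, 2,000/well; 6 h settle at 37 C/5% CO2; compound pin transfer (DMSO); 17.5 h at 37 C; CellTiter-Fluor, 30 min, fluorescence read.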

[17] = qHTS assay to identify small molecule antagonists of the estrogen related receptor signaling pathway with the pleiotropic PPARgamma coactivator (PGC) cell viability counter screen (AID 1224822;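 note: series mostly up to about 46 µM; viability read after 17.5 h compound exposure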)
In short: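 Multiplexed viability counter screen run in PGC/ERR cells treated with compounds for 17.5 h at 37 C; live-cell protease signal measured by CellTiter-Fluor fluorescence.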

[18] = qHTS assay to identify small molecule antagonists of the estrogen related receptor (ERR) signaling pathway (AID 1224819)
In short: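 qHTS in ERR cells, 2,000/well, 1536 format. Cpd (DMSO) added after 6 h settle, 18 h 37 C. One-Glo luminescence, 30 min RT.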

[19] = qHTS assay to identify small molecule agonists of the estrogen related receptor (ERR) signaling pathway (AID 1224820)
In short: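 Following a 6 h settling period, 2,000 ERR cells per well receive DMSO-dissolved compounds by pin tool and incubate 18 h at 37 C; agonist activity is scored from One-Glo luminescence read 30 min post-addition.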

[20] = system: estrogen-related receptor alpha (ERRalpha) with PGC-1alpha coactivator, human; test: qHTS assay to identify small molecule antagonists of the estrogen related receptor signaling pathway with the pleiotropic PPARgamma coactivator (PGC) (AID 1224821; calls by dose curve)
In short: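 Screening used NTP's PGC/ERR cells, dosed via pin tool with compound in DMSO alongside positive and negative controls. After 18 h at 37 C, One-Glo reagent sat 30 min at room temperature before luminescence detection.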

Sequence of Retinoic acid receptor RXR-alpha (Homo sapiens) (P19793 whole entry, looked up): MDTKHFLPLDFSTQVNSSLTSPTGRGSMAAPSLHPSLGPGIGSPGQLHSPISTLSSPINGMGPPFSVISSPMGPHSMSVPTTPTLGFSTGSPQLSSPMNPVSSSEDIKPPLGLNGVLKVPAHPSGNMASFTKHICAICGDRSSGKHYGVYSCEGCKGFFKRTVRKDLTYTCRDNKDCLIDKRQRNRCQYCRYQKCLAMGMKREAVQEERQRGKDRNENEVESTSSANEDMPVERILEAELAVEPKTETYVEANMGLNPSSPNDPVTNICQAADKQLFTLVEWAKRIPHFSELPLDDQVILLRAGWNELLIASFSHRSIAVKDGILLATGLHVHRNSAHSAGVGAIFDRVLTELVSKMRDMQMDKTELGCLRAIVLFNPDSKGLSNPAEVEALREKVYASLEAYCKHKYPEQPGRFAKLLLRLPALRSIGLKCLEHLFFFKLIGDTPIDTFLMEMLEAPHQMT

| SMILES | Potency [1] | outcome [2] | outcome [3] | outcome [4] | Potency [5] | Potency [6] | outcome [7] | outcome [8] | Potency [9] | Potency [10] | Potency [11] | Potency [12] | Potency [13] | Potency [14] | outcome [15] | outcome [16] | outcome [17] | Potency [18] | outcome [19] | Potency [20] |
| --- | --- | --- | --- | --- | --- | --- | --- | --- | --- | --- | --- | --- | --- | --- | --- | --- | --- | --- | --- | --- |
| C=CC(=C)CCCC(C)(C)OC(C)=O | inactive | inactive | inactive | inactive | inactive | inactive | inactive | inactive | inactive | inactive | inactive | inactive | inactive | – | – | – | – | – | – | – |
| C[N+]1(C)CCC(=C(c2ccccc2)c2ccccc2)CC1 | inactive | inactive | inactive | inactive | inactive | inactive | inactive | inactive | inactive | inactive | inactive | inactive | inactive | inactive | – | – | – | – | – | – |
| CCCCN(CCCC)C(=S)SSC(=S)N(CCCC)CCCC | 12.2 µM (active) | inactive | inactive | inactive | – | – | inactive | – | – | 48.5 µM (active) | inactive | – | 1.52 µM (active) | – | inactive | – | – | – | – | – |
| NC(=O)N(O)[C@@H]1COc2cc(OCc3ccccc3)ccc21 | inactive | inactive | inactive | inactive | – | inactive | – | – | – | – | inactive | – | – | inactive | inactive | – | – | – | – | – |
| Cc1oncc1C(=O)Nc1ccc(C(F)(F)F)cc1 | 38.9 µM (active) and inactive | inactive | inactive | inactive | inactive | inactive | inactive | inactive | inactive | 43.6 µM (active) and inactive | inactive | – | 3.06 µM (active) and 2.98 µM (active) | inactive | – | inactive | inactive | – | – | – |
| O=Cc1c(Cl)cccc1Cl | inactive | inactive | inactive | inactive | – | – | inactive | inactive | inactive | inactive | inactive | inactive | inactive | inactive | inactive | – | – | – | – | – |
| NC(=O)Nc1ccc(Cl)c(Cl)c1 | inactive | inactive | inactive | inactive | – | – | – | inactive | – | inactive | inactive | inactive | inactive | inactive | inactive | – | – | – | – | – |
| Cc1nc2ccccn2c(=O)c1CCN1CCC(C(=O)c2ccc(F)cc2)CC1 | inactive | inactive | inactive | inactive | inactive | inactive | inactive | inactive | inactive | inactive | inactive | inactive | inactive | – | – | inactive | inactive | inactive | inactive | inactive |
| c1ccc(COCc2ccccc2)cc1 | inactive | inactive | inactive | inactive | inactive | inactive | inactive | inactive | inactive | inactive | inactive | – | inactive | inactive | – | – | – | – | – | – |
| CCCCC(CC)CNCC(CC)CCCC (stereo not drawn) | inactive | inactive | inactive | inactive | inactive | inactive | – | inactive | inactive | inactive | inactive | inactive | inactive | inactive | – | – | – | – | – | – |
| Cc1nc2ccccc2s1 | inactive | inactive | inactive | inactive | inactive | inactive | inactive | inactive | inactive | inactive | inactive | – | inactive | inactive | – | – | – | – | – | – |
| O=C(/C=C/c1ccccc1)OCCCc1ccccc1 | inactive | inactive | inactive | inactive | inactive | inactive | inactive | inactive | inactive | inactive | inactive | inactive | 61.1 µM (active) | inactive | – | – | – | – | – | – |
| CCN(CC)CCNC(=O)c1ccc(NC(C)=O)cc1 | inactive | inactive | inactive | inactive | inactive | inactive | – | inactive | inactive | inactive | inactive | inactive | inactive | inactive | – | inactive | inactive | – | – | – |
| CCCCC/C(=C\c1ccccc1)CO | – | inactive | inactive | inactive | – | inactive | – | – | inactive | – | inactive | – | inactive | – | inactive | – | – | – | – | – |
| CCCCC1C(=O)N(c2ccccc2)N(c2ccc(O)cc2)C1=O (stereo not drawn) | inactive | inactive | inactive | inactive | – | – | – | – | – | – | – | inactive | – | inactive | inactive | – | – | – | – | – |
| CC1C2CC(CC2C2CCCC(O)C2)C1(C)C (stereo not drawn) | 49 µM (active) | inactive | inactive | inactive | – | inactive | – | – | – | 38.9 µM (active) | – | – | – | – | inactive | – | – | – | – | – |
| C(=C\c1ccccc1)/CN1CCN(C(c2ccccc2)c2ccccc2)CC1 | – | inactive | inactive | inactive | – | – | inactive | – | – | – | – | – | – | inactive | inactive | inactive | inactive | – | – | – |
| c1cnc2c(n1)CCCC2 | inactive | inactive | inactive | inactive | inactive | inactive | inactive | inactive | inactive | inactive | inactive | inactive | inactive | inactive | – | – | – | – | – | – |
